Rows were chosen to be rich in hits. Some 4.3% of all compounds tested hit in one or more screens of this group.
dFosB activator – enhances mouse delta FosB homodimer DNA binding. P13346. purified delta FosB, TAMRA-CDK5 oligo fluorescence polarization; percent of positive-control signal above neutral wells. activation, % at 25 µM. actives 0.99% (n = 340,000). AID 493131;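 active means mean activation above about 17%, with every replicate also reaching it, limit read from the data, passing the limit was not always enough; inconclusive means only one of the two conditions met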
Target sequence (P13346 whole entry, looked up): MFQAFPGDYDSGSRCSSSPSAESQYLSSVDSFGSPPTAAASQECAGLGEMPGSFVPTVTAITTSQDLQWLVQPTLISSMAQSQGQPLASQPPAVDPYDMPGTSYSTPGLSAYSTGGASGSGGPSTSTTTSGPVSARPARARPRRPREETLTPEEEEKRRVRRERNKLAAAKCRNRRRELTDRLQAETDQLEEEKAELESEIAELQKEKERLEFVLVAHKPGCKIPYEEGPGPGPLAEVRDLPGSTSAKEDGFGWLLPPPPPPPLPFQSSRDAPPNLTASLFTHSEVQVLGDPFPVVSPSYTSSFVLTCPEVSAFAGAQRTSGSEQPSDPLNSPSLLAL
NR3A LBD binder – NR3A (human) ligand-binding domain modulation. NR3A LBD differential scanning fluorimetry, Tm shift; 0% = protein alone, 100% = glycine-bound protein. Tm shift relative to glycine control, % at 25 µM. AID 1259313. actives 2.5% (n = 340,000);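 active means melting temperature shift of at least 10% of the positive control shift, at one fixed dose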
NALP1 yeast inh – inhibitors of NALP1 inflammasome in yeast. S. cerevisiae NALP1/ASC/caspase-1 growth, X-gal OD620, 72 h. inhibition, % at 10 µM. actives 0.61% (n = 280,000); in the data active means inhibition mostly above about 24%, no sharp cut-off; inactive means mostly below about 32%
Yeast superoxide – lowers age-related superoxide in aged yeast cells; actives 0.18% (n = 330,000); superoxide response (% of plate mean), % at 10 µM; S. cerevisiae aged cells, superoxide DHE fluorescence; hits give low values;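 active means superoxide response under a set limit, about three screen SD below normal, cut at about 65% in these data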;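 further: yeast aged for seven days with compound at 30 °C before DHE staining; 100% = average MFI of all compound-treated wells on the plate with controls excluded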
UBC13 polyUb – inhibitors of human UBC13 polyubiquitin chain formation; P61088; TR-FRET; inhibition, % at 20 µM; actives 0.47% (n = 330,000); in the data active means inhibition above about 45%, passing the limit was not always enough; inconclusive means no clear call, values can overlap the other calls
Target sequence (P61088 whole entry, looked up): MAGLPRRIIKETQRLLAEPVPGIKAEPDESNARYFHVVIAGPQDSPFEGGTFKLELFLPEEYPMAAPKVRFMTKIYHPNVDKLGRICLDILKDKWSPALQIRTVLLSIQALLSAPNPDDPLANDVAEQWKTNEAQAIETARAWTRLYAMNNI
An asterisk follows results filed as active; u = inconclusive; x = no result given.

SMILES	dFosB activator	NR3A LBD binder	NALP1 yeast inh	Yeast superoxide	UBC13 polyUb
CCc1sc(C(=O)Nc2ccc(NC(C)=O)cc2)cc1C	2	11*	27	94	3
N#C/C(=C\c1c(Cl)cccc1Cl)c1nc2ccccc2[nH]1	-8	-7	19	117	2
O=C(Cc1nnc(NC(=O)Nc2ccccc2)s1)NCc1ccccc1	8	-2	20	107	0
O=C(CCCOc1ccc(Cl)cc1Cl)N/N=C/c1ccccc1O	-3	18*	20	105	-1
COc1cc(NC(=O)Nc2cccc([N+](=O)[O-])c2)cc(OC)c1	-8	29*	1	104	22
CC(=O)Nc1ccc(NC(=O)C(C)OC(=O)CSc2ccc(Br)cc2C)cc1 (stereo not given)	-3	-18	2	106	3
Cn1c(=O)c2c(ncn2CC(COCc2ccc(Cl)cc2)OCc2ccc(Cl)cc2)n(C)c1=O (stereo not given)	6	0	21	97	3
Cc1ccc(NC(=O)Cn2nnc(C(=O)NCc3cccs3)c2N)cc1F	6	32*	24	98	-4
NC(=S)NNC(=O)c1cc(C(F)(F)F)cc(C(F)(F)F)c1	1	31*	x	89	-7
CC(Sc1nccn1C)C(=O)Nc1ccc(Cl)cn1 (stereo not given)	-1	1	x	100	-4
O=C(CCN1C(=O)/C(=C/c2ccccc2)SC1=S)Nc1cccnc1	-4	3	-15	102	-5
COc1cccc(-c2ccc(NC(=O)C3CCCN(Cc4cnn(C(C)C)c4)C3)cc2)c1 (stereo not given)	16	-1	9	102	19
COc1nc(-c2ccc(Cl)cc2Cl)nc2ccccc12	-6	4	-9	124	5
O/C(=C\c1ccc2ccccc2n1)c1ccc(O)cc1O	-1	35*	4	101	-34
COc1cc(/C=C/c2ccc3cccc([N+](=O)[O-])c3n2)ccc1OCC(=O)O	-6	2	-22	86	-9
C#CCOCCOCCOCCNc1nc(N2CCN(C(=O)CCCCCCCCCCNC(=O)[C@H](CCCN=C(N)N)n3cc(C[C@@H](C)CC)nn3)CC2)nc(N2CCN(C(=O)CCCCCCCCCCNC(=O)[C@@H]([C@H](C)CC)n3cc(CCCCCN)nn3)CC2)n1	x	x	x	103	122*
COc1cccc(-c2cc(C(=O)Nc3c(C)nn(Cc4ccccc4C)c3C)no2)c1	-10	11*	12	77	13
CCC(C)c1ccc(C(C)NC(=S)NCc2ccc(F)cc2)cc1 (stereo not given)	-5	13*	12	98	1
COc1ccc(Nc2nc(-c3ccc4c(c3)NC(=O)CO4)cs2)cc1	-20	15*	-1	93	6
CC(C)CC(NC(=O)C1CCC(=O)N1C(=O)OCc1ccccc1)C(=O)NC(Cc1ccccc1)C(N)=O (stereo not given)	-18	0	3	95	4
COC(=O)c1ccccc1S(=O)(=O)N1CCC(C(=O)OCc2ccc([N+](=O)[O-])cc2)CC1	-7	1	x	93	0
CC1(C)CC(=O)C=C(NC2CCCCCC2)C1	-9	11*	23	82	8
Cc1cccc(N2CCN(C(=O)NCc3ccc(F)cc3)CC2)c1C	-9	0	8	111	3
Cc1ccc(C(=O)COc2ccccc2C(=O)Nc2ccccc2)cc1	-6	2	-3	101	6
Cc1ccc(C)c(S(=O)(=O)c2c(N)n(/N=C/c3ccco3)c3nc4ccccc4nc23)c1	-5	36*	24	103	-9
SMILES	dFosB activator	NR3A LBD binder	NALP1 yeast inh	Yeast superoxide	UBC13 polyUb
Cc1cc(N)n(-c2nc3ccccc3s2)n1	-6	32*	-2	87	0
Cc1c(Cl)cccc1NC(=S)N(CCCN1CCOCC1)Cc1cccs1	-12	17*	24	91	20
c1ccc2c(Nc3ccc4c(c3)OCCO4)c3c(nc2c1)CCCC3	-7	-1	29*	100	4
O=C1Cc2cc(NS(=O)(=O)c3cc(F)ccc3F)cc3c2N1CCC3	-14	x	x	101	3
CCN(CC)C(=O)Oc1cc(=O)n(C)c2ccccc12	0	25*	36	97	-7
COc1cc2c(cc1OC)C(NC(=O)c1ccc(C)cc1)CC2=O (stereo not given)	-9	1	16	103	1
Nc1ccccc1N=Nc1ccccc1N	1	23*	-40	92	-215
O=C1[C@H](Cc2ccccc2)NCC=CC[C@H](c2ccc(Cl)cc2)N1Cc1ccc(Cl)cc1	5	-13	x	x	x
O=S(=O)(c1ccc(Br)cc1F)N1CCCCC1CCO (stereo not given)	0	0	x	x	x
O=C1ON=C(c2ccccc2)/C1=C/c1ccc(-c2ccccc2[N+](=O)[O-])o1	-6	23*	35	115	x
Cc1nc2ccc3nc(NC(=O)C4COc5ccccc5O4)sc3c2s1 (stereo not given)	u	1	30	97	-4
CC(O)(Cc1ccccn1)Cc1ccccn1	5	0	x	x	x
CCc1cc2c(C)ccc(C)c2nc1SCC(=O)Nc1c[nH]c(=O)[nH]c1=O	-1	-2	12	98	-9
Cc1ccc(S(=O)(=O)N2CCN(C(=O)COC(=O)c3cccc(Cl)c3)CC2)c(C)c1	-6	1	x	82	-9
O=C(Nc1ccncc1)Nc1ccc(F)c(Cl)c1	-6	8	-3	107	8
Cc1ccc(C(=O)Nc2ccc(C(=O)/C=C/c3cccs3)cc2)cc1	-7	15*	-7	97	0
O=C(Nc1ccc(Br)cc1)NC1CCCCCCC1	1	11*	19	98	-2
O=c1[nH]c(C(Cl)Cl)nc2sc3c(c12)CCN(Cc1ccccc1)C3	-8	15*	31	98	x
COc1ccc2c(c1OC)C(=O)OC2Nc1ccccn1 (stereo not given)	-8	0	30	93	4
Cc1cccc(NC(=O)Cn2nnc(C(=O)NCc3ccco3)c2N)c1	5	0	-5	80	3
N#CC1C(=O)NC(=O)C(C#N)C12CCCC(C(F)(F)F)C2 (stereo not given)	-7	-1	x	x	x
O=C(CCN1C(=O)/C(=C/c2ccc(F)cc2)SC1=S)Nc1cccnc1	19*	0	6	94	-6
CC(C)CCNC(=S)Nc1ccccc1F	-5	14*	-5	96	-5
O=C(c1cc(C2CC2)on1)N1CCCC(N2CCN(c3cccc(C(F)(F)F)c3)CC2)C1 (stereo not given)	-15	1	12	109	-1
O=C1[C@@H]2[C@H](Cc3ccc(O)cc3)N[C@]3(C(=O)Nc4ccccc43)[C@@H]2C(=O)N1c1ccc(F)cc1	-11	x	-5	111	0
COc1ccc(-c2cc(-c3ccccc3)nc(-c3ccc4c(c3)NC(=O)CO4)c2)cc1	-7	3	17	111	-19
Cc1ccccc1NC(=O)/C(C#N)=C\c1ccsc1	-11	-2	38	99	4
